JMJD2A Tudor: JMJD2A Tudor domain (human) inhibition | AlphaScreen JMJD2A-Tudor / H3K4me3 peptide binding | actives 4.4% (n = 390,000) | Potency, µM (top dose mostly 114 µM), for the others: at the highest dose activity change, negative = inhibition, actives largely listed as inhibitors; note: % is set by controls: 0 for no effect and ±100 for the full control effect; nearly all actives have a fitted effect of over 50% in size
G9a inh: blocks human histone lysine methyltransferase G9a; Q96KQ7; G9a H3K9 monomethylation, AlphaScreen, 2 h; Potency, µM (titrated, usually from 102 µM), for inactives: top-dose activity, negative = inhibition, usual class: inhibitors; actives 8.8% (n = 350,000); note: % is set by controls: 0 for no effect and ±100 for the full control effect; nearly all actives have a fitted effect of over 75% in size
Target sequence (Q96KQ7 913-1193 limits assumed): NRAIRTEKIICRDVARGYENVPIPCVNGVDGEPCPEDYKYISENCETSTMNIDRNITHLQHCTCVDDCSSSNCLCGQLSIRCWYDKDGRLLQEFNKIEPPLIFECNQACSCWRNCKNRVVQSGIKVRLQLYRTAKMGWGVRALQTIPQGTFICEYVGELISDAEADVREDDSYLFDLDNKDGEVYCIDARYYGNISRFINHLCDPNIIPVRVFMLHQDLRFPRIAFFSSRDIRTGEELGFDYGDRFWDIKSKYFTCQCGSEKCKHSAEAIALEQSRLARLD
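G9a (20 nM) preincubated 15 min RT with compounds, then 500 nM biotinylated H3K9 peptide and 20 uM SAM added; 2 h RT reaction. Monomethyl-H3K9 product detected by AlphaScreen with anti-H3K9me1 antibody, streptavidin donor and anti-rabbit IgG acceptor beads.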
Sfp inh: blocks B. subtilis Sfp PPTase activity; Q9F4F7; Biochemical Sfp PPTase activity, qHTS; Potency, µM, for the others: largest response in the series, negative = inhibition, actives largely listed as inhibitors; actives 3.5% (n = 310,000);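 note: the enzyme is Sfp with the accession as filed and its product quenches rhodamine fluorescence; 0% = enzyme reaction without inhibitor and -100% = no enzyme wells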
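Fluorescence-quenching assay with 15 nM Sfp, 5 uM rhodamine-CoA and 12.5 uM BHQ-2-labelled ybbR peptide in pH 7.6 Hepes/MgCl2 buffer. Enzyme was pre-incubated with compound for 15 min at room temperature. Rate was taken from the 30-min fluorescence change (525/598 nm).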
BAZ2B inh: blocks human BAZ2B. AlphaScreen BAZ2B-H3K14Ac peptide displacement. Potency, µM (doses to about 114 µM), without a hit: top-dose activity change, negative = inhibition, hits mostly inhibitors. actives 4.4% (n = 360,000). Q9UIF8; note: % is set by controls: 0 for no effect and ±100 for the full control effect; nearly all actives have a fitted effect of over 60% in size
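Complex of BAZ2B and biotin-H3K14Ac (50 nM apiece) forms over 30 min at RT, then faces library compounds up to 110 uM for another 30 min; AlphaScreen beads added, 20 min dark incubation, luminescence read.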
PLK1 PBD inh: blocks phosphopeptide binding to human PLK1 polo-box domain | Plk1 PBD binding of FITC phosphopeptide, fluorescence polarization | Potency, µM, inactives show max response, negative = inhibition, hits mostly inhibitors | actives 2.8% (n = 360,000) | AID 720504; note: series mostly up to about 57 µM; % is set by controls: 0 for no effect and ±100 for the full control effect; nearly all actives have a fitted effect of over 65% in size
HP1b chromo inh: HP1-beta chromodomain-methylated histone interaction inhibition. P83916. AlphaScreen HP1-beta / biotin-H3K9me3 peptide binding. Potency, µM (series often up to 114 µM), without a hit: at the top dose activity change, negative = inhibition, most hits filed as inhibitors. actives 0.56% (n = 390,000). AID 540317; note: nearly all actives have a fitted effect of over 70% in size
Target sequence (P83916 whole entry, looked up): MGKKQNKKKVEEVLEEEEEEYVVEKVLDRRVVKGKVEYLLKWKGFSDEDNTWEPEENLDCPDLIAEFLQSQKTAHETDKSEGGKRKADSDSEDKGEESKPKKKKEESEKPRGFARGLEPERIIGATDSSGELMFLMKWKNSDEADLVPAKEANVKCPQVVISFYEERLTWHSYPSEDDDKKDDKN
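HP1-beta protein (50 nM final) preincubated 30 min at room temperature with biotinylated H3(1-18)K9me3 peptide (50 nM) in PBS pH 7.4, 0.01% Tween-20, then compound added for 30 min. AlphaScreen streptavidin donor/nickel chelate acceptor beads (10 ug/mL final), 30 min dark, luminescence read.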
An asterisk follows results filed as active; ? = inconclusive; nt = not tested or not shown; [ ] = another dose, or the depositor's remark. A selection: hits, their analogues and other compounds. The true share with any hit is near 12%. Calls come from the whole dose curve; as a rule, active = well fitted curve in the direction sought with a large enough effect; inconclusive = small, poorly fitted or top-dose-only effect, or another doubt; inactive = no such curve, though single readings can be large; an effect the other way counts as inactive or inconclusive. Potency is the fitted concentration of half-maximal effect.

SMILES	JMJD2A Tudor	G9a inh	Sfp inh	BAZ2B inh	PLK1 PBD inh	HP1b chromo inh
CN1CCCN(CC(O)COCc2cccs2)CC1 (stereo not given)	-11.6%	39.8µM*	13.1%	11.6%	-1.0%	21.0%
O=C(O)/C=C/c1cn(-c2ccccc2)nc1-c1ccc(-c2ccc([N+](=O)[O-])cc2)o1	44.7µM*	50.1µM*	25.1µM*	50.1µM*	?	?
COc1ccc(C)cc1S(=O)(=O)N1CCN(C(=O)c2ncoc2-c2cccc(F)c2)CC1	-4.5%	?	7.5%	-7.6%	-19.5%	38.8%
CCn1c(SCC(=O)NCC2CCCO2)nnc1-c1ccccc1OC (stereo not given)	-5.5%	24.0%[12.7 µM]	nt	-1.9%	0.1%	38.7%
O=C(c1ccccc1)c1nn(-c2ccccc2)c(=O)cc1C(F)(F)F	-15.0%	-14.6%	4.1%	89.1µM*	-4.3%	17.8%
Cc1cc([N+](=O)[O-])c(NCCCCCCO)c([N+](=O)[O-])c1	?	nt	nt	nt	-2.0%	-14.5%
O=C(Oc1ccccc1)N1CCC2(CC1)CCN(c1cccc(-c3ccccc3)c1)CC2	nt	5.6%[12.7 µM]	7.1%	nt	nt	nt
COc1ccccc1N1CCN(C2CCN(C(=O)COc3cccc(C)c3)CC2)CC1	5.62µM*	8.91µM*	-24.9%	79.4µM*	-7.8%	?
C1=CC2CC1CC2CN1CCN(Cc2ccccc2)CC1 (stereo not given)	1.12µM*	2µM*	79.4µM*	23.0%	-6.4%	?
Cc1ccc(C(=O)c2ccc([N+](=O)[O-])cc2)cc1	-34.6%	?	2.7%	?	0.4%	-9.9%
O=[N+]([O-])c1ccc(CS(=O)c2ccccc2)cc1 (stereo not given)	-5.6%	nt	nt	nt	?	33.5%
CS(=O)(=O)Oc1ccc(/C=C2\C(=N)N3N=C(CC(=O)N4CCOCC4)SC3=NC2=O)cc1Cl	14.4%	-0.4%	17.0%	-3.7%	0.0%	32.1%
CCN1CCN(C(=S)c2ccc(-c3ccccc3)cc2)CC1	-22.1%	31.6µM*	22.4µM*	-29.0%	10.6µM*	-8.7%
CCCOc1ccc(C(=O)Nc2ccc(S(=O)(=O)NC3=NCCCCC3)cc2)cc1	-6.9%	5.0%[0.501 µM]	nt	-12.2%	-7.5%	-6.6%
C(=C\c1sc(Nc2ccccc2)n[n+]1-c1ccccc1)/c1ccccc1	56.2µM*	nt	nt	nt	?	?
NC(=S)N/N=C\c1ccccc1OCc1ccccc1	-27.8%	-19.2%[59 µM]	-2.6%	?	-9.7%	-16.2%
O=C(CSc1n[nH]c(-c2cccs2)n1)NCCc1ccccc1	-11.0%	?	nt	-18.3%	-1.9%	28.6%
O=C(Nc1nn[nH]n1)c1ccc(S(=O)(=O)N2CCCCC2)cc1	?	50.1µM*	-23.1%	70.8µM*	-1.8%	57.6%
O=C(Nc1nc2c(s1)CN(Cc1ccccc1)CC2)C1CCCC1	-13.9%	44.7µM*	-7.3%	?	4.1%	14.6%
COc1ccc(-c2oc3ccc(C)cc3c(=O)c2O)cc1OC	nt	nt	0.9%	nt	nt	nt
C=C1C(=O)C=C2CN(C(=O)c3ccccc3)[C@@](Cc3ccc(OC)cc3)(C(=O)OC)[C@@H]12	nt	nt	3.98µM*	nt	nt	nt
COc1ccc(-c2nc(SC(C)C(=O)NCC3CCCO3)n[nH]2)cc1 (stereo not given)	-14.5%	15.8µM*	nt	-8.8%	0.0%	20.1%
C/C(=N\NC(=O)c1ccccc1)c1ccc(N2CCOCC2)cc1	-17.3%	15.1%[59 µM]	-13.7%	5.8%	0.9%	14.4%
c1ccc(C(c2ccccc2)N2CCCC3(CCNCC3)C2)cc1	nt	-7.1%[12.7 µM]	-16.5%	nt	nt	nt
Nc1ccc(Nc2nc3ccccc3[nH]2)cc1	56.2µM*	nt	-3.3%	44.7µM*	-12.0%	?
SMILES	JMJD2A Tudor	G9a inh	Sfp inh	BAZ2B inh	PLK1 PBD inh	HP1b chromo inh
Cc1cc(C)c2c(NC(=O)CCl)nn(C)c2n1	-11.7%	-22.0%	15.6%	-13.2%	1.5%	12.5%
Cc1cc(C)c(NC(=O)c2cc3c(nc4sccn43)s2)c(C)c1	2.0%	50.1µM*	-18.6%	-2.8%	-19.9%	37.7%
CCCn1c2ccccc2c2cnn(CC(=O)Nc3cc(C)c(Cl)cc3OC)c(=O)c21	3.6%	-13.9%[59 µM]	nt	-6.7%	nt	23.6%
O=C1C(Nc2ccccc2)=C/C(=N/S(=O)(=O)c2cccs2)c2ccccc21	3.98µM*	8.91µM*	?	2.82µM*	-24.4%	11.2µM*
CC(C)(C)C1CCc2[nH]nc(C(=O)O)c2C1 (stereo not given)	?	-17.9%[59 µM]	14.5%	?	-10.9%	-0.3%
O=c1c2c(-c3ccc([N+](=O)[O-])cc3)csc2nc2n1CCC2	-30.4%	7.94µM*	?	-1.3%	26.7µM*	?
CC(C)NC(=O)CCSc1nc(-c2ccc3c(c2)OCO3)cc(C(F)(F)F)n1	5.8%	11.4%[59 µM]	nt	-0.6%	nt	31.9%
CC(=O)c1sc(NC(=O)C2CCCN2S(=O)(=O)c2ccccc2F)nc1C (stereo not given)	-4.0%	19.6%[59 µM]	nt	9.8%	-9.0%	23.4%
C[C@H]1CN([C@@H](C)CO)C(=O)CCCn2cc(nn2)CO[C@@H]1CN(C)S(=O)(=O)c1cccc(F)c1	nt	nt	nt	nt	33.1%	nt
Nc1c(-c2ccccc2)c(CN2CCOCC2)nn1-c1ccc(F)cc1	8.3%	20µM*	18.4%	-12.2%	-1.5%	18.8%
CC1=NN(C(N)=S)C(=O)C1N=Nc1ccc(O)cc1 (stereo not given)	-8.3%[11.4 µM]	?	14.1µM*	-21.1%	?	-26.6%
COC(=O)n1c(=S)oc2cc(Cl)ccc21	nt	2.51µM*	25.1µM*	-3.7%	nt	nt
N#CC1=C(SCC(=O)c2ccc(Cl)cc2)NC2=C(C(=O)CCC2)C1c1ccco1 (stereo not given)	?	?	44.7µM*	?	-12.3%	3.6%

Source: PubChem (National Center for Advancing Translational Sciences (NCATS))
